Source: PubChem (Corson Lab, School of Medicine, Indiana University)
The full list was thinned out, with hits kept by preference.
FECH block: human FECH heme synthesis enzyme inhibition | purified FECH, Ni-mesoporphyrin absorbance 550 nm | calls only at 10 µM (by protocol) | 20,000 compounds, 3.3% hits;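 active = enzyme reaction rate more than 3 SD below the solvent-only control wells on the same plate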;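 note: lower slope than DMSO wells means FECH inhibition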
Target sequence (P22830 whole entry, looked up): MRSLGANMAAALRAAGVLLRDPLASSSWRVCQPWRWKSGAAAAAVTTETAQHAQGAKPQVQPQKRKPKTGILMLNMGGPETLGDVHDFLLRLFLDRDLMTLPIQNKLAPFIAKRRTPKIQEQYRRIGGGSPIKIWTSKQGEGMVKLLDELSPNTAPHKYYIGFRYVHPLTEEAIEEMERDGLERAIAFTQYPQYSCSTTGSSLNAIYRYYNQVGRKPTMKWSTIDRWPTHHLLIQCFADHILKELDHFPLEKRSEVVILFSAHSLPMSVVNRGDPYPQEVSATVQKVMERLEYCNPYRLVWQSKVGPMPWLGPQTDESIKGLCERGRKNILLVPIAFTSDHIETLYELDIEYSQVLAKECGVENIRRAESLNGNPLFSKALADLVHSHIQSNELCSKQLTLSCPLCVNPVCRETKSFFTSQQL
Starred values were filed as active, the others as inactive; i = inactive; + = active, no number.

SMILES	FECH block
CN1CCC2(CC1)CN(C(=O)CNC(N)=O)CCCN2C	i
COc1ccc(CCC(=O)Nc2cccc(N3CCCS3(=O)=O)c2)cc1	i
Cc1ccccc1NCc1cc(=O)n2[nH]c(-c3ccc(C(C)(C)C)cc3)nc2n1	+
COc1ccc(NC(=O)c2cc(-c3ccc(OC)c(S(N)(=O)=O)c3)n[nH]2)cc1	i
Cc1noc(C)c1C(=O)N1CC[C@@H](c2ccc3ccccc3c2)[C@H](O)C1	i
Cc1ccc(C(C)NC(=O)CN2CCC(O)(CN3CCCC3)CC2)cc1 (stereo not drawn)	+
NC(=O)c1cccc(CC2CCN(C(=O)c3cnc4ccccc4c3)C2)c1 (stereo not drawn)	i
CCn1c(C2CCN(C(=O)C3(C)CCCO3)CC2)n[nH]c1=O (stereo not drawn)	i
Cc1cc(NC(=O)c2ccccc2C)n(-c2ncnc3c2cnn3-c2ccc(F)cc2)n1	i
CC(C)[C@H](CO)N1Cc2ncccc2C1=O	i
CC(C)(C)c1ccc(-c2nc3nc(CN4CCc5ccccc5C4)cc(=O)n3[nH]2)cc1	+
CCCc1ccc(S(=O)(=O)NCCn2c(C(F)(F)F)nc3cccnc32)cc1	i
CCOC(=O)c1ccccc1NC(=O)NCCn1c(-c2ccncc2)nc2cccnc21	+
Cc1ccc(C(=O)Nc2ccc(Nc3nc(C)cc(N(C)C)n3)cc2)cc1	i
CCc1c(C)nc2ncnn2c1Sc1ccc(NC(=O)Nc2ccccc2OC)cc1	i
COc1ccc(S(=O)(=O)N2CCN(c3nc(C)cc(Nc4ccc(C)cc4)n3)CC2)cc1C	i
Cc1ccn2c(=O)cc(COc3cccc(NC(=O)c4ccccc4C)c3)nc2c1	i
CCCCNc1cc(C(C)C)nc2nc(-c3cccnc3)nn12	i
Cc1cccc(NCc2cc(=O)n3[nH]c(NCc4ccccc4Cl)nc3n2)c1C	i
O=c1c(NCc2ccccc2Cl)c(-c2ccc3c(c2)CCCC3)c1=O	i
CCOc1c(C)cc(S(=O)(=O)N2CCN(c3nc(C)cc(N4CCCC4)n3)CC2)cc1C	i
Cc1cccc(Cc2nnc(NC(=O)N(C)Cc3cccs3)s2)c1	i
Cc1ccc(NC(=O)N2CCC(=O)N(CC3CC3)C(C(C)C)C2)cc1 (stereo not drawn)	i
COc1cccc(S(=O)(=O)NCc2nc3cccnc3n2C)c1	i
Cc1cccc(CN2CCCN(CC(=O)Nc3cccc(C)c3)S2(=O)=O)c1	i
SMILES	FECH block
COc1ccc(Nc2nc(N(C)C)nc3c2cnn3-c2ccccc2)cc1	+
COc1ccc(Cl)cc1Nc1c(-c2ccc3c(c2)CCCC3)c(=O)c1=O	i
CC(C)n1cnc2nc(CSc3ccccc3NC(=O)Cc3ccccc3)cc(=O)n21	i
O=C1CC(c2cccc3nonc23)c2cnn(Cc3cccs3)c2N1 (stereo not drawn)	i
CCC(C(=O)Nc1ccc(Nc2nc(C)cc(Nc3ccccc3)n2)cc1)c1ccccc1 (stereo not drawn)	i
CN(CCCNC(=O)C1CCN(c2ccc(-c3ccccc3)nn2)CC1)Cc1ccccc1	i
COc1ccccc1N1CCN(c2c(-c3ccc4c(c3)CCCC4)c(=O)c2=O)CC1	i
CCc1cc(C(C)NS(=O)(=O)NCc2ccccc2)on1 (stereo not drawn)	i
CN1CC(=O)N(CC(=O)Nc2ccc(F)c(F)c2)c2ccccc2C1=O	i
COc1ccc(Nc2ncnc3sc(C)c(S(=O)(=O)N4CCCCC4)c23)cc1OC	i
CCn1c(=O)n(CCOc2ccc(F)cc2)c(=O)c2cnc(-c3ccc(OC)cc3)nc21	i
CCCCC1CCC(C(=O)Nc2cc(C)nn2-c2ncnc3c2cnn3-c2ccc(C)cc2C)CC1 (stereo not drawn)	i
Cc1ccc(N(Cc2nc3nc(C)cc(C)n3n2)C(=O)c2ccc(C(C)(C)C)cc2)cc1	+
Cc1ccc2nc(C3CCCN3CCc3ccccn3)[nH]c2c1 (stereo not drawn)	i
O=c1[nH]c(-c2ccccc2)nc2c1CCC2	i
CNC(=O)c1ccc(Cn2c(=O)c3cc(OC)c(OC)cc3n(CC(=O)NC3CCCC3)c2=O)cc1	+
CCc1ccccc1NCc1cc(=O)n2[nH]c(NCc3ccccc3)nc2n1	i
CCCC(=O)Nc1nc2n(n1)C(c1ccc(Cl)cc1)C=C(c1ccc(C)cc1)N2 (stereo not drawn)	+
O=C(CN1CCCN(Cc2cccc(Cl)c2)S1(=O)=O)Nc1ccc2c(c1)OCO2	i
CC(=O)c1ccc(NC(=O)CN2CCCN(Cc3cccc(C)c3)S2(=O)=O)cc1	i
CCc1c(C)nc2ncnn2c1Sc1ccc(NC(=O)Nc2ccc(C)cc2C)cc1	i
CCC1=C(c2ccc(OC)cc2)S(=O)(=O)N(CC(=O)NCc2cccc(Br)c2)C1=O	i
COc1ccc(-c2cc(=O)[nH]c(SCc3nc(-c4ccc(Cl)cc4)oc3C)n2)cc1	i
CC(C(=O)NCc1cccnc1-n1ccnc1)n1cnc2ccccc21 (stereo not drawn)	i
COc1ccccc1CNC(=O)c1nc[nH]c1C(=O)NCc1ccccc1	+
SMILES	FECH block
Cc1ccc(NCc2cc(=O)n3[nH]c(NCc4ccccc4)nc3n2)cc1C	i
Cc1nc2c(c(=O)n1C)CN(S(=O)(=O)NCc1ccccc1)C2	i
COc1ccc(CNc2nc3nc(CN4CCc5ccccc5C4)cc(=O)n3[nH]2)cc1	+
CCN1C(=O)C2(c3ccccc31)C(C(=O)Nc1cc(C)cc(C)c1)CC1CSCN12 (stereo not drawn)	i
Cc1cccc(CN2CCN(CC(=O)Nc3ccc(F)cc3)S2(=O)=O)c1	+
CCc1ccc2c(c1)-c1ccccc1S(=O)(=O)N2CC(=O)NCc1ccncc1	+
COc1ccc(Nc2nc(N3CCOCC3)nc3c2cnn3-c2ccccc2)cc1	i
O=C1Cc2cc(-c3ccc4c(c3)OCO4)ccc2N1	i
CCOC(=O)c1ccc(N2CCN(C3CCOCC3)CC2)nc1	i
CCc1cc(C(=O)NCc2cc(C)cc3c(C)c(CC)[nH]c23)n(C)n1	+
COc1ccc(NC(=O)CN2c3ccc(Br)cc3-c3ccccc3S2(=O)=O)cc1	i
Cc1cccc(N(Cc2nc3nc(C)cc(C)n3n2)C(=O)CCc2ccccc2)c1	i
CN(Cc1nc2ccccc2[nH]1)C(=O)c1ccc(Cn2cnnn2)cc1	i
O=C(CCN1CCCCO1)NCC(c1ccccc1)C1CCCC1 (stereo not drawn)	+
CNc1ncccc1C(=O)N1CCn2cncc2C1	i
CN(C)c1nc2ncnc(SCC(=O)Nc3ccccc3F)c2s1	i
CSc1ccc(CNC(=O)CSc2cc(Oc3cc(C)cc(C)c3)ncn2)cc1	+
CCc1nc(OCC(=O)NCc2ccccn2)c2c(-c3ccc(F)cc3)noc2n1	i
CSc1nnc(CC2CCN(C/C=C/c3ccco3)CC2)n1C	i
COc1ccc(Nc2cc(-c3cccc(C)c3)nc(C)n2)c(OC)c1	i
Cc1ccc(N2CCCS2(=O)=O)cc1NC(=O)COc1ccccc1C	i
CC(Oc1ccc2c(c1)OCO2)c1n[nH]c(Cc2ccccc2)n1 (stereo not drawn)	i
CN1CCC(Cc2noc(CCC(=O)c3ccccc3)n2)CC1	i
COCCNC(=O)c1ccc(Cn2c(=O)c3cc(OC)c(OC)cc3n(CC(N)=O)c2=O)cc1	i
